Measured values taken from PMC12864922, “TDP-43 directly inhibits mRNA accumulation in neurites through modulation of mRNA stability”.
In all, about 9,900 sequences were measured (“r (bound/input frequency ratio)”: median about 0.7, highest 2% from about 6.5 on). This is one part of a sample in which the highest values are shown more often than they occur.

B1: ENSMUSG00000061578.1471|Ksr2 (ssRNA)
RNA: GGGAGUUCUACAGUCCGACGAUCGCUUCGAUAUCCGCAUGCUAUGGAUGGAUAGGUAUGUGAAUAAAUGGAUGGAUGGAUGGAUUGAUUUGUGAAUGAAUGGAUGAAUGGAUGGGUAGGUGGGUGGAUGCAUAGGCAAGUAGAUGAAUGAAUAUGUGGGUAGAAGGGUGAGUGGGUGGAUGAAUGGAUGGAUAGGUUGGUAGGUUAAUGUAUUCGUGGAUGGGUGAAUGGAUGGAUGGAUAGAUAGAUGGGAAGGUGGAUGGACAGAUGGAUGGAUGGAUAGAUAGAUGGACAGGUGGUUGGUCUCUUGCGGUCGCACUAGUGUGGAAUUCUCGGGUGUCAAGG
B2: ENSMUSG00000061578.1475|Ksr2 (ssRNA)
RNA: GGGAGUUCUACAGUCCGACGAUCGCUUCGAUAUCCGCAUGCUAUGGAUGGAUGGAUGGAUUGAUUUGUGAAUGAAUGGAUGAAUGGAUGGGUAGGUGGGUGGAUGCAUAGGCAAGUAGAUGAAUGAAUAUGUGGGUAGAAGGGUGAGUGGGUGGAUGAAUGGAUGGAUAGGUUGGUAGGUUAAUGUAUUCGUGGAUGGGUGAAUGGAUGGAUGGAUAGAUAGAUGGGAAGGUGGAUGGACAGAUGGAUGGAUGGAUAGAUAGAUGGACAGGUGGUUGGUGGAUAAAUGAGUGAAUGAUUAUGUCUCUUGCGGUCGCACUAGUGUGGAAUUCUCGGGUGUCAAGG
B3: ENSMUSG00000061578.1462|Ksr2 (ssRNA)
RNA: GGGAGUUCUACAGUCCGACGAUCGCUUCGAUAUCCGCAUGCUAGAUGGGUAGGUGGGUAGAUAGGUAUAUGAAUGAAUGGAUGAAUGGAUGGGUGAAUGGAUGGAUAGGUAUGUGAAUAAAUGGAUGGAUGGAUGGAUUGAUUUGUGAAUGAAUGGAUGAAUGGAUGGGUAGGUGGGUGGAUGCAUAGGCAAGUAGAUGAAUGAAUAUGUGGGUAGAAGGGUGAGUGGGUGGAUGAAUGGAUGGAUAGGUUGGUAGGUUAAUGUAUUCGUGGAUGGGUGAAUGGAUGGAUGGAUAGAUAGAUGCUCUUGCGGUCGCACUAGUGUGGAAUUCUCGGGUGUCAAGG
B4: ENSMUSG00000061578.1472|Ksr2 (ssRNA)
RNA: GGGAGUUCUACAGUCCGACGAUCGCUUCGAUAUCCGCAUGCUAGAUAGGUAUGUGAAUAAAUGGAUGGAUGGAUGGAUUGAUUUGUGAAUGAAUGGAUGAAUGGAUGGGUAGGUGGGUGGAUGCAUAGGCAAGUAGAUGAAUGAAUAUGUGGGUAGAAGGGUGAGUGGGUGGAUGAAUGGAUGGAUAGGUUGGUAGGUUAAUGUAUUCGUGGAUGGGUGAAUGGAUGGAUGGAUAGAUAGAUGGGAAGGUGGAUGGACAGAUGGAUGGAUGGAUAGAUAGAUGGACAGGUGGUUGGUGGAUAACUCUUGCGGUCGCACUAGUGUGGAAUUCUCGGGUGUCAAGG
B5: ENSMUSG00000061578.1458|Ksr2 (ssRNA)
RNA: GGGAGUUCUACAGUCCGACGAUCGCUUCGAUAUCCGCAUGCUAGAAUGAAUGGAUGAUGGAUGAAUGGAUGGGUAGGUGGGUAGAUAGGUAUAUGAAUGAAUGGAUGAAUGGAUGGGUGAAUGGAUGGAUAGGUAUGUGAAUAAAUGGAUGGAUGGAUGGAUUGAUUUGUGAAUGAAUGGAUGAAUGGAUGGGUAGGUGGGUGGAUGCAUAGGCAAGUAGAUGAAUGAAUAUGUGGGUAGAAGGGUGAGUGGGUGGAUGAAUGGAUGGAUAGGUUGGUAGGUUAAUGUAUUCGUGGAUGGGUGCUCUUGCGGUCGCACUAGUGUGGAAUUCUCGGGUGUCAAGG
B6: ENSMUSG00000061578.1466|Ksr2 (ssRNA)
RNA: GGGAGUUCUACAGUCCGACGAUCGCUUCGAUAUCCGCAUGCUAUAUGAAUGAAUGGAUGAAUGGAUGGGUGAAUGGAUGGAUAGGUAUGUGAAUAAAUGGAUGGAUGGAUGGAUUGAUUUGUGAAUGAAUGGAUGAAUGGAUGGGUAGGUGGGUGGAUGCAUAGGCAAGUAGAUGAAUGAAUAUGUGGGUAGAAGGGUGAGUGGGUGGAUGAAUGGAUGGAUAGGUUGGUAGGUUAAUGUAUUCGUGGAUGGGUGAAUGGAUGGAUGGAUAGAUAGAUGGGAAGGUGGAUGGACAGAUGGAUGCUCUUGCGGUCGCACUAGUGUGGAAUUCUCGGGUGUCAAGG
B7: ENSMUSG00000061578.1477|Ksr2 (ssRNA)
RNA: GGGAGUUCUACAGUCCGACGAUCGCUUCGAUAUCCGCAUGCUAUGGAUUGAUUUGUGAAUGAAUGGAUGAAUGGAUGGGUAGGUGGGUGGAUGCAUAGGCAAGUAGAUGAAUGAAUAUGUGGGUAGAAGGGUGAGUGGGUGGAUGAAUGGAUGGAUAGGUUGGUAGGUUAAUGUAUUCGUGGAUGGGUGAAUGGAUGGAUGGAUAGAUAGAUGGGAAGGUGGAUGGACAGAUGGAUGGAUGGAUAGAUAGAUGGACAGGUGGUUGGUGGAUAAAUGAGUGAAUGAUUAUGUUGAUAGAUAUGUCUCUUGCGGUCGCACUAGUGUGGAAUUCUCGGGUGUCAAGG
B8: ENSMUSG00000061578.1468|Ksr2 (ssRNA)
RNA: GGGAGUUCUACAGUCCGACGAUCGCUUCGAUAUCCGCAUGCUAGAUGAAUGGAUGGGUGAAUGGAUGGAUAGGUAUGUGAAUAAAUGGAUGGAUGGAUGGAUUGAUUUGUGAAUGAAUGGAUGAAUGGAUGGGUAGGUGGGUGGAUGCAUAGGCAAGUAGAUGAAUGAAUAUGUGGGUAGAAGGGUGAGUGGGUGGAUGAAUGGAUGGAUAGGUUGGUAGGUUAAUGUAUUCGUGGAUGGGUGAAUGGAUGGAUGGAUAGAUAGAUGGGAAGGUGGAUGGACAGAUGGAUGGAUGGAUAGAUACUCUUGCGGUCGCACUAGUGUGGAAUUCUCGGGUGUCAAGG
B9: ENSMUSG00000061578.1470|Ksr2 (ssRNA)
RNA: GGGAGUUCUACAGUCCGACGAUCGCUUCGAUAUCCGCAUGCUAGGUGAAUGGAUGGAUAGGUAUGUGAAUAAAUGGAUGGAUGGAUGGAUUGAUUUGUGAAUGAAUGGAUGAAUGGAUGGGUAGGUGGGUGGAUGCAUAGGCAAGUAGAUGAAUGAAUAUGUGGGUAGAAGGGUGAGUGGGUGGAUGAAUGGAUGGAUAGGUUGGUAGGUUAAUGUAUUCGUGGAUGGGUGAAUGGAUGGAUGGAUAGAUAGAUGGGAAGGUGGAUGGACAGAUGGAUGGAUGGAUAGAUAGAUGGACAGGUGCUCUUGCGGUCGCACUAGUGUGGAAUUCUCGGGUGUCAAGG
B10: ENSMUSG00000061578.1460|Ksr2 (ssRNA)
RNA: GGGAGUUCUACAGUCCGACGAUCGCUUCGAUAUCCGCAUGCUAGAUGGAUGAAUGGAUGGGUAGGUGGGUAGAUAGGUAUAUGAAUGAAUGGAUGAAUGGAUGGGUGAAUGGAUGGAUAGGUAUGUGAAUAAAUGGAUGGAUGGAUGGAUUGAUUUGUGAAUGAAUGGAUGAAUGGAUGGGUAGGUGGGUGGAUGCAUAGGCAAGUAGAUGAAUGAAUAUGUGGGUAGAAGGGUGAGUGGGUGGAUGAAUGGAUGGAUAGGUUGGUAGGUUAAUGUAUUCGUGGAUGGGUGAAUGGAUGGAUGCUCUUGCGGUCGCACUAGUGUGGAAUUCUCGGGUGUCAAGG
B11: ENSMUSG00000061578.1467|Ksr2 (ssRNA)
RNA: GGGAGUUCUACAGUCCGACGAUCGCUUCGAUAUCCGCAUGCUAUGAAUGGAUGAAUGGAUGGGUGAAUGGAUGGAUAGGUAUGUGAAUAAAUGGAUGGAUGGAUGGAUUGAUUUGUGAAUGAAUGGAUGAAUGGAUGGGUAGGUGGGUGGAUGCAUAGGCAAGUAGAUGAAUGAAUAUGUGGGUAGAAGGGUGAGUGGGUGGAUGAAUGGAUGGAUAGGUUGGUAGGUUAAUGUAUUCGUGGAUGGGUGAAUGGAUGGAUGGAUAGAUAGAUGGGAAGGUGGAUGGACAGAUGGAUGGAUGGACUCUUGCGGUCGCACUAGUGUGGAAUUCUCGGGUGUCAAGG
B12: ENSMUSG00000061578.1473|Ksr2 (ssRNA)
RNA: GGGAGUUCUACAGUCCGACGAUCGCUUCGAUAUCCGCAUGCUAUAUGUGAAUAAAUGGAUGGAUGGAUGGAUUGAUUUGUGAAUGAAUGGAUGAAUGGAUGGGUAGGUGGGUGGAUGCAUAGGCAAGUAGAUGAAUGAAUAUGUGGGUAGAAGGGUGAGUGGGUGGAUGAAUGGAUGGAUAGGUUGGUAGGUUAAUGUAUUCGUGGAUGGGUGAAUGGAUGGAUGGAUAGAUAGAUGGGAAGGUGGAUGGACAGAUGGAUGGAUGGAUAGAUAGAUGGACAGGUGGUUGGUGGAUAAAUGAGUCUCUUGCGGUCGCACUAGUGUGGAAUUCUCGGGUGUCAAGG
B13: ENSMUSG00000031028.156|Tub (ssRNA)
RNA: GGGAGUUCUACAGUCCGACGAUCGCUUCGAUAUCCGCAUGCUAAGCUCCCAUUAUUGCCAGCAUGCCAUGAUCAGUGAGGGCUGUGUGCCAUGCUUAGGGGGAUGGCGCAGGGUGAGGGGAGCAGAGGAUAUUUUAGGGCCACAAGAGCUCAGAGGUAGCGGACCUCUGUGUGGUUCACCAACAGCAAUGCUGAUCCCUGAGUAUAGGGCACAUGUCUCUUGGUUACCUCACUGGUUAAUGGCAGAGUUGAGAACCUCAAAUUCUUUUGUUCCUACUGUUGCCCAGAAACUAGACUCUCUGACCUCUUGCGGUCGCACUAGUGUGGAAUUCUCGGGUGUCAAGG

These binders were tested against TDP-43 (Homo sapiens, UniProt Q13148 1-414) (assay: RNA Bind-n-Seq with designed 260-mer pool; 25 mM Tris-HCl, 150 mM KCl, 3 mM MgCl2, BSA (printed 500 mg/mL), 20 units/mL SUPERase IN; pH not stated; 500 nM RNA pool, 1 h, 4 C; TDP-43 5, 50, 500 nM; high values mean tight binding). Conditions: protein: recombinant; tags: SBP (GST cleaved off with PreScission; pGEX-GST-SBP).
Sequence of TDP-43 (Q13148 whole entry): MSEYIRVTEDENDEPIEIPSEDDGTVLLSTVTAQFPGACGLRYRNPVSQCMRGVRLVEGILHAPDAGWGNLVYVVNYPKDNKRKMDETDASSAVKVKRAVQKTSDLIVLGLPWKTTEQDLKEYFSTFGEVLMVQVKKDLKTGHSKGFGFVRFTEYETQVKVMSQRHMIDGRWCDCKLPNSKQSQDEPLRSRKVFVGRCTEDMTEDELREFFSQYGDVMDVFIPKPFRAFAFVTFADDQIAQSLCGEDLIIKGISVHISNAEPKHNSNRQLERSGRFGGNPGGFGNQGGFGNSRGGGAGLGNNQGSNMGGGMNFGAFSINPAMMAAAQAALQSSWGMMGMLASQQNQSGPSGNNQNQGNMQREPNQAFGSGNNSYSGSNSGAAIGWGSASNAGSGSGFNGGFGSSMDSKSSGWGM
Summary of the method: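 An in vitro-transcribed pool of 260-nt 3′ UTR oligos (500 nM) was incubated for 1 h at 4 °C with recombinant SBP-tagged TDP-43 at 5, 50 or 500 nM held on streptavidin beads. The buffer contained 25 mM Tris-HCl, 150 mM KCl, 3 mM MgCl2, BSA and SUPERase IN. Biotin-eluted bound RNA was sequenced, and binding, R, is each oligo's normalized read abundance in the bound sample over that in input.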

Binder | binding signal
B1 | 6.33 R (bound/input frequency ratio)
B2 | 8.8 R (bound/input frequency ratio)
B3 | 5.83 R (bound/input frequency ratio)
B4 | 5.09 R (bound/input frequency ratio)
B5 | 4.62 R (bound/input frequency ratio)
B6 | 5.78 R (bound/input frequency ratio)
B7 | 5.58 R (bound/input frequency ratio)
B8 | 14.4 R (bound/input frequency ratio)
B9 | 5.59 R (bound/input frequency ratio)
B10 | 6.72 R (bound/input frequency ratio)
B11 | 3.46 R (bound/input frequency ratio)
B12 | 9.68 R (bound/input frequency ratio)
B13 | 0.518 R (bound/input frequency ratio)
